# Inconclusive results are not listed. The source made the active and inactive calls.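 The calls were made as follows, unless noted: active = viability loss from added drug above about 55%, and viability with drug at most 40%, in both replicates (limit read from the data, passing the limit was not always enough); inconclusive = both conditions met in only one replicate; inactive = neither replicate meets both conditions.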
# Tests used:
# [1] = reduced viability of SK-BR-3 breast cancer cells – cell-based, 24 h, human, pilot screen (AID 572;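 active = viability at or below 10% of carrier control in both of two separate runs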;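 also: compound exposure lasted between 18 and 24 h rather than exactly 24 h; 100% = carrier-treated control wells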); details: SK-BR-3 viability, CellTiter-Glo luminescence, at 10 µM, stronger effect = lower value
# [2] = MRP1 drug-resistance reversers in H69AR cells – cell-based, doxorubicin co-treatment, pilot screen (AID 601); details: CellTiter-Glo, 72 h, at 10 µM; for differential viability (reversal): stronger effect = higher value
# [3] = yeast transport mutant growth inhibition pilot in 384-well plates, post-Golgi transport modulator project (AID 636; in the data active = inhibition above about 31%); details: absorbance 615 nm, about 18 h, stronger effect = higher value
# [4] = growth suppression of yeast trafficking mutant, preliminary HTS, modulators of trafficking downstream of Golgi apparatus project, 1536-format plate, OD 615 nm (AID 637; in the data active = inhibition above about 30%); details: yeast transport mutant growth, absorbance 615 nm, 18 h; stronger effect = higher value
# [5] = H69AR cell proliferation blockers – human, duplicate replicates, primary screen (AID 580;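 active = viability at or under a set limit in both replicates, limit being median viability minus 3 SD, cut at about 48% in these data, passing the limit was not always enough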;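 also: 100% = mean luminescence of untreated wells and 0% = no signal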); details: H69AR lung tumor cells viability, ATP luminescence, 72 h; at 10 µM; stronger effect = lower value
# [6] = S. cerevisiae growth inhibition in permissive medium (OD615), pilot counter-assay for S. cerevisiae lifespan shortening project, permissive growth control (AID 705;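 active = growth inhibition above 25% in both replicates, a cutoff set 3 SD above the mean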); details: OD615, 24 h, at 10 µM, stronger effect = higher value
# [7] = S. cerevisiae growth inhibition in restrictive medium, OD615, pilot screen, restrictive growth control, yeast lifespan reduction project (AID 706;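 active = growth inhibition above a set limit, 3 SD over mean compound inhibition, in both replicates, cut at about 43% in these data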;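 also: modified DeaD lifespan yeast strain shifted to restrictive glucose medium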); details: OD615, 48 h, at 10 µM, stronger effect = higher value
# [8] = doxorubicin toxicity protection in MRP-1 cells – H69AR cells, CellTiter-Glo, duplicate, MRP-1 activator project, pilot screen (AID 807;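 active = viability increase at or above a cutoff of the median across tested compounds plus 3 SD, cut at about 8.5% in these data, passing the limit was not always enough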;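 also: compound pretreatment 18-22 h then 72 h combined with doxorubicin; 0% = doxorubicin alone and 100% = vehicle without doxorubicin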); details: H69AR viability with doxorubicin, CellTiter-Glo luminescence; at 10 µM; stronger effect = higher value
# [9] = viability of HCT116 without oncogenic beta-catenin – human colon tumor cells, pilot screen (AID 823;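 active = cell viability at or below a set limit in both duplicate runs, the limit being the all-compound median minus 4 SD, cut at about 23% in these data, passing the limit was not always enough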;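 also: 0% = wells killed by 20 µM Hyamine and 100% = untreated DMSO cell wells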); details: HCT116 beta-catenin knockout viability, CellTiter-Glo, 60 h; at 10 µM; stronger effect = lower value
# [10] = viability of PTEN-null HCT116 cells – cell-based, HCT116 clonal line, CellTiter-Glo, pilot screen (AID 824;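 active = viability at or below 27.92% in each of two runs, the all-compound median minus 4 SD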;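 also: 0% = 20 µM Hyamine control and 100% = vehicle cell control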); details: HCT116 PTEN-deleted viability, 60 h, at 10 µM, stronger effect = lower value
# [11] = RAM pathway blockade in budding yeast – dse1pr::URA3 reporter, 5-FOA selection, pilot screen (AID 869;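 active = inhibition over a set limit, the all-compound mean plus 3 SD, in both replicate runs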;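 also: 0% = DMSO wells with no growth and 100% = 10 µM 1-NA-PP1 with full growth; RAM network block rescues cells from 5-FOA so hits raise OD615 growth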); details: S. cerevisiae dse1pr::URA3 5-FOA growth, OD615, 2 d; at 10 µM; stronger effect = higher value; strain carries analog-sensitive mutant Cbk1 kinase
# [12] = H69AR cells + 2 uM doxorubicin, measured here: viability with 2 uM doxorubicin, stronger effect = lower value
# [13] = H69AR cells, compound alone cytotoxicity
Structure (SMILES),viability [1],differential viability (reversal) ([2]; H69AR cells + 2 uM doxorubicin),"viability [2, 12]","viability [2, 13]",inhibition [3],inhibition [4],viability [5],growth inhibition [6],growth inhibition [7],viability increase [8],viability [9],viability [10],inhibition [11]
C[C@]12CC[C@@H]3c4ccc(OC(=O)c5ccccc5)cc4CC[C@H]3[C@@H]1CC[C@@H]2O,78% (inactive),-9.02% (inactive),48%,39%,2.73% (inactive),32% (active),,,,,,,
O=C(Nc1ccc2nn(-c3ccccc3)nc2c1)c1ccc(Br)o1,67.5% (inactive),-0.29% (inactive),9.78%,9.49%,-7.43% (inactive),-10.3% (inactive),9.49% (active),,,,,,
COc1ccc(Cl)cc1C(=O)NCCc1ccc(S(=O)(=O)NC(=O)NC2CCCCC2)cc1,116% (inactive),-9.18% (inactive),103%,93.5%,0.26% (inactive),-1.33% (inactive),93.5% (inactive),,,,,,
CCOC(=O)c1cc(-c2ccc(Cl)s2)nc2c1c(C)nn2C,66.5% (inactive),-26.2% (inactive),62%,35.8%,-1.45% (inactive),-0.82% (inactive),,,,,,,
Cc1ccc(-c2cc(C(F)F)nc(NCC3CCCO3)n2)cc1 (stereo not given),86% (inactive),6.21% (inactive),94.2%,100%,1.56% (inactive),-5.25% (inactive),100% (inactive),-12.2% (inactive),-9% (inactive),2.09% (inactive),66.4% (inactive),71.6% (inactive),1.38% (inactive)
COc1ccccc1NC(=O)c1oc2ccccc2c1NC(=O)c1cc(OC)c(OC)c(OC)c1,56.5% (inactive),-18.4% (inactive),35.3%,16.9%,-3.33% (inactive),-2.1% (inactive),16.9% (active),,,,,,
O=S(=O)(c1cccc2cnccc12)N1CCCNCC1,140% (inactive),1.83% (inactive),95.5%,97.4%,-2.08% (inactive),4.5% (inactive),97.4% (inactive),,,,,,
Cc1cc(C)c2ccc(N)nc2c1O,87.5% (inactive),-7.52% (inactive),28.9%,21.4%,-1.43% (inactive),-1.48% (inactive),21.4% (active),,,,,,
Oc1cccc(Nc2nc(NCC3CCCO3)c3ccccc3n2)c1 (stereo not given),73% (inactive),-19.3% (inactive),41.4%,22.1%,-5% (inactive),3.17% (inactive),22.1% (active),,,,,,
COc1cc2c(C#N)c(N3CCN(c4ccccc4OC)CC3)nc(N)c2c(N)n1,110% (inactive),4.45% (inactive),63.3%,67.8%,-0.26% (inactive),5.9% (inactive),67.8% (inactive),,,,,,
COc1cccc(CN2C(=O)C3(C(C#N)=C(N)OC4=C3C(=O)CCC4)c3ccccc32)c1 (stereo not given),104% (inactive),-2.01% (inactive),12.6%,10.6%,84.2% (active),51.6% (active),,,,,,,
O=C(O)c1ccc2c3c(ncnc13)-c1ccccc1C2=O,60.5% (inactive),-19.5% (inactive),99.8%,80.3%,5.51% (inactive),1.67% (inactive),80.3% (inactive),,,,,,
CCCCn1c(SCc2ccc(Cl)cc2)nc2c1c(=O)[nH]c(=O)n2C,80% (inactive),6.03% (inactive),70.7%,76.7%,-4% (inactive),0.73% (inactive),76.7% (inactive),,,,,,
COc1ccc(-n2cc(-c3ccccc3)c3c(N4CCN(CCO)CC4)ncnc32)cc1,100% (inactive),10.5% (inactive),45.7%,56.2%,-6.13% (inactive),0.48% (inactive),56.2% (inactive),,,,,,
Cc1ccc(Cl)cc1N1CCN(C(=O)c2cn(C)c(=O)c3c2c2ccccc2n3C)CC1,94% (inactive),-28.7% (inactive),31.8%,3.07%,-1.73% (inactive),4.73% (inactive),3.07% (active),,,,,,
COc1cccc(-c2cc(C(=O)Nc3cc(C)n(Cc4ccc(Cl)cc4)n3)no2)c1,57.5% (inactive),-6.4% (inactive),58.5%,52.1%,-6.35% (inactive),-7% (inactive),,,,,,,
CC(=O)Nc1ccccc1OCC(=O)c1cc(C)n(Cc2cccs2)c1C,92% (inactive),-4.4% (inactive),90.2%,85.8%,-3.01% (inactive),-3.45% (inactive),85.8% (inactive),,,,,,
O=C(CCCN1CCC(O)(c2ccc(Cl)cc2)CC1)c1ccc(F)cc1,79% (inactive),3.11% (inactive),80.9%,84%,2.34% (inactive),-3.17% (inactive),84% (inactive),,,,,,
Cc1cccn2c(=O)c3cc(C(=O)NC4CCCC4)c(=N)n(C4CCCC4)c3nc12,107% (inactive),15.5% (inactive),12.1%,27.6%,-8.49% (inactive),0.81% (inactive),27.6% (active),,,,,,

# Source: PubChem BioAssay
